# KAT2A inh = qHTS Assay for Inhibitors of GCN5L2. GCN5L2 HAT assay, ThioGlo1 CoA-SH fluorescence. Potency, µM (highest dose often 58.9 µM), inactives show at the highest dose activity change, negative = inhibition, most hits filed as inhibitors. hit rate 0.21% among 390,000. AID 504327, 2011
# Target sequence (Q92830 whole entry, looked up): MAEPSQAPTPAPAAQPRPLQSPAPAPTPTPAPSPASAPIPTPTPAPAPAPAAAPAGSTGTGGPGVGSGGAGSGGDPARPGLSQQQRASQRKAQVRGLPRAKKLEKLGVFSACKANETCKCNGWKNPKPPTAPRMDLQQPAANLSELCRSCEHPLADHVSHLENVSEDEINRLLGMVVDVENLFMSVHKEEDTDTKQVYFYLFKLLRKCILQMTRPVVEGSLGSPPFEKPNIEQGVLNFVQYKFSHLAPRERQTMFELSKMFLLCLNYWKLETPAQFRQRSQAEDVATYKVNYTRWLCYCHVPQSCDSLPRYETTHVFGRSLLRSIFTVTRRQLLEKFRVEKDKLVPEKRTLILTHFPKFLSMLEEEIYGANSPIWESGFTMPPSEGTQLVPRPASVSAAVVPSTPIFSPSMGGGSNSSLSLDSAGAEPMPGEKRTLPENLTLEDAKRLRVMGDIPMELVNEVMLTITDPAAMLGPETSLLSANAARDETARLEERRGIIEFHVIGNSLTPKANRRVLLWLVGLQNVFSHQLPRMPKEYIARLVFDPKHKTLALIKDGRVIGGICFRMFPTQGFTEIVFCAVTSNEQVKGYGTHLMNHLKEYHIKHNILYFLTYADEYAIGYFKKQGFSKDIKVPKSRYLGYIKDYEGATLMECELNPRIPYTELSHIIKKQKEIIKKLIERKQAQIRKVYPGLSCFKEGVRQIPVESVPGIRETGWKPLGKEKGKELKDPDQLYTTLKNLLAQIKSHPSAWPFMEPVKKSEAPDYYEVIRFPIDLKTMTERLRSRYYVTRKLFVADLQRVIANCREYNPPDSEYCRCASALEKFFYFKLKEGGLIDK
#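 ThioGlo1-coupled HAT assay: 20nM GCN5L2, 70uM acetyl-CoA, 75uM H3(1-25) peptide, pH 7.5. Fluorescence read at 340/540nm at start and after 20 min at room temperature.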
# TDP1 inh = qHTS Assay for Inhibitors of Tyrosyl-DNA Phosphodiesterase (TDP1); AID 485290, 2010; Potency, µM (top dose mostly 130 µM), without a hit: at the highest dose activity change, negative = inhibition, most hits filed as inhibitors; hit rate 0.28% among 350,000; recombinant TDP1, AlphaScreen DNA substrate cleavage; further: nearly all actives have a fitted effect of over 40% in size
#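 Recombinant human Tdp1 (E. coli-expressed, 1 nM final) preincubated with compounds 15 min at room temperature, then 5'-biotin/3'-phosphotyrosine-FITC DNA substrate (15 nM final) added for 5 min. AlphaScreen beads (10 ug/ml final) added 10 min; cleavage lowers signal.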
# TDP1 cell noCPT = qHTS for Inhibitors of human tyrosyl-DNA phosphodiesterase 1 (TDP1): qHTS in cells in absence of CPT. DT40 Tdp1-/- hTDP1 cells, no CPT, ATP luminescence, 48 h. Potency, µM (highest dose often 46.2 µM), without a hit: at the highest dose activity change, negative = growth inhibition, most hits filed as inhibitors. hit rate 15% among 420,000; further: nearly all actives have a fitted effect of over 55% in size
#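 Seeded 400 DT40-hTDP1 cells/well (vehicle DMSO, no 20 nM CPT); pinned compounds; ≥48 hr at 37 °C; CellTiter-Glo luminescence as viability measure.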
# TDP1 cell CPT = qHTS for Inhibitors of human tyrosyl-DNA phosphodiesterase 1 (TDP1): qHTS in cells in presence of CPT | chicken DT40 Tdp1-/-;hTDP1 cells + 20 nM CPT, ATP luminescence, 48 h | Potency, µM (highest dose often 46.2 µM), without a hit: top-dose activity change, negative = growth inhibition, hits mostly inhibitors | hit rate 12% among 420,000 | AID 686979, 2013; further: nearly all actives have a fitted effect of over 55% in size
#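 Chicken DT40 Tdp1-/- cells stably complemented with human TDP1 were seeded at 400 cells/well in medium containing 20 nM camptothecin, exposed to pin-transferred compounds, and grown at 37 °C for at least 48 hr. Viability was read as ATP luminescence.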
# PLK1 PBD inh = qHTS for Inhibitors of PLK1-PDB (polo-like kinase 1 - polo-box domain): Primary Screen. Serine/threonine-protein kinase PLK1 (Homo sapiens), P53350. Plk1 PBD binding of FITC phosphopeptide, fluorescence polarization. Potency, µM, for the others: max response, negative = inhibition, actives largely listed as inhibitors. hit rate 2.8% among 360,000. AID 720504, 2013; further: series mostly up to about 57 µM; nearly all actives have a fitted effect of over 65% in size
# VDR inh = Inhibitors of the vitamin D receptor (VDR): qHTS. Vitamin D3 receptor (Homo sapiens), P11473. VDR-SRC2-3 peptide fluorescence polarization, 2 h. Potency, µM, inactives show max response, negative = inhibition, hits mostly inhibitors. hit rate 0.93% among 400,000
#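 The screen uses fluorescence polarization to detect compounds that interfere with recruitment of the SRC2-3 coactivator peptide to VDR; plates are read after 2 h at room temperature.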
# An asterisk follows results filed as active; ? = inconclusive; nt = not tested or not shown; [ ] = another dose, or the depositor's remark. An excerpt weighted towards active compounds, which were near 18% of everything screened. The call rests on the fitted dose curve; in most records, active means well fitted curve in the direction sought with a large enough effect; inconclusive means small, poorly fitted or top-dose-only effect, or another doubt; inactive means no such curve, though single readings can be large; an effect the other way counts as inactive or inconclusive. On the % scale 0 is the no-effect control and ±100 the full control effect; potency means the concentration at half of the fitted maximal effect.
SMILES,KAT2A inh,TDP1 inh,TDP1 cell noCPT,TDP1 cell CPT,PLK1 PBD inh,VDR inh
COc1cc(CN2CCc3ccc(NC(=O)CCc4ccccc4OC)cc3C2)ccc1O,-22.3%,7.4%,?,?,-9.7%,-8.8%
COC(=O)c1cc(C(=O)Nc2ccc(S(N)(=O)=O)cc2)cc([N+](=O)[O-])c1,-17.7%,2.5%,-10.0%,2.5%,4.8%,24.4%
COc1cc(CNCc2ccc(OC)c(OC)c2OC)cc(OC)c1,-8.3%,-8.4%,20.6µM*,18.4µM*,-12.1%,-13.9%
COc1ccc(-c2onc(C)c2C)cc1S(=O)(=O)Nc1cc(Cl)ccc1C,1.3%,2.6%,3.66µM*,3.66µM*,nt,14.4%
CN(c1ncnc2onc(-c3cccc(Cl)c3)c12)C1CCCCC1,-3.4%,3.8%,23.1µM*,?,nt,-23.5%
Cc1cccc(NC(=O)CSc2cn(CC(=O)N3CCCC3)c3ccccc23)c1C,-5.0%,5.1%,?,-26.9%,nt,0.1%
CCN1C(=O)[C@H]2[C@@H](c3ccc(OC)cc3)N3C(=O)CN(CCOC)C(=O)[C@@]3(Cc3ccccc3)[C@H]2C1=O,2.9%,nt,-8.4%,-12.5%,-4.4%,-12.9%
Cc1ccc(-n2ncc3c(N4CCC5(CC4)OCCO5)ncnc32)c(C)c1,-3.1%,6.9%,14.6µM*,11.6µM*,-2.2%,-3.2%
O=C(NCC(NS(=O)(=O)OCC(Cl)(Cl)Cl)c1ccccc1)C(F)(F)F (stereo not drawn),-6.3%,nt,?,?,-7.5%,-2.5%
COc1ccc(OC)c(CNC(=O)CCc2c(C)nc3c(c2C)c(=O)n(C)c(=O)n3C)c1,0.9%,-1.2%,?,-23.3%,nt,-17.5%
CCC(CC)CN1C(Nc2ccccc2)=NC[C@@H]1CC(C)C,-1.1%,nt,?,?,-13.5%,0.8%
COc1ccc(S(=O)(=O)Cc2ccccc2)cc1N,-1.5%,-1.0%,?,9.2µM*,-0.3%,-10.6%
COC(=O)c1c(NC(=O)C2CC2)sc(C(=O)Nc2ccccc2)c1C,3.9%,2.7%,?,?,26.7µM*,-10.7%
O=C(Nc1nnc(C2CC2)o1)c1ccc(S(=O)(=O)N2CCCCC2)cc1,-4.2%,4.2%,?,?,-2.6%,-10.3%
O=C(CSc1nnc(-c2ccccc2F)o1)N1CCc2ccccc21,-4.0%,-2.5%,?,?,nt,-19.1%
C=CC[C@H]1CC(C)=C[C@H](CC=C)N1C(=O)c1cc(COc2ccccc2SC)on1,1.9%,1.1%,14.6µM*,?,-2.8%,-4.3%
COc1ccccc1C(C(=O)c1ccccc1)c1ccc2ccccc2c1 (stereo not drawn),nt,nt,16.4µM*,?,-11.4%,nt
CCOc1ccccc1N1CC(c2nc3ccccc3n2CCCOc2ccccc2)CC1=O (stereo not drawn),-7.6%,2.5%,?,-23.8%,nt,16.8%
C/C(N)=C(/C#N)C(=O)COC(=O)c1cc2c(s1)CCC(C)C2 (stereo not drawn),-13.9%,2.4%,-29.4%,-8.5%,-5.2%,-8.2%
O=C(NCCC1=CCCCC1)c1ccc2c(c1)ncn2-c1cccc(Cl)c1,-6.4%,2.6%,14.6µM*,16.4µM*,nt,15.0%
N=C1C(c2nc3ccccc3[nH]2)=C(O)CN1c1ccccc1,-2.3%,11.6%,23.1µM*,?,-1.6%,7.3%
CCCN1CNc2c(c(=O)[nH]c(=S)n2CCc2cc(C)ccc2C)C1,nt,-2.6%,12.6µM*,?,nt,3.2%
COc1ccc(CNC(=O)CCc2nc3cccnc3n2Cc2ccc(OC)cc2)cc1,-4.9%,6.9%,-18.0%,-4.8%,nt,2.6%

# Source: PubChem BioAssay (National Center for Advancing Translational Sciences (NCATS))
